# Compounds with a hit are over-represented: about 22% of the library has one in this group of screens.
# Pf growth 96h: inhibits malaria parasite growth, 96 h; actives 6.9% (n = 320,000); Potency, µM (top dose mostly 28.7 µM), inactives show top-dose activity change, negative = inhibition, hits mostly inhibitors; AID 504834; P. falciparum luciferase reporter growth, 96 h; further: potency means the concentration at half of the fitted maximal effect; on the % scale 0 is the no-effect control and ±100 the full control effect
#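 Erythrocytes infected with luciferase-expressing P. falciparum were dispensed at 2% hematocrit and 0.05% parasitemia (final), then incubated with compounds 96 hours at 37 C in 5% CO2. Luminescence after detection reagent addition reported growth.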
# Shiga inhibitor: Shiga toxin inhibition; Vero cells, Shiga toxin protein synthesis inhibition reporter; inhibition, % at 38.7 µM; actives 9.2% (n = 290,000); in the data active means inhibition mostly above about 28%, no sharp cut-off; inactive means mostly below about 43%; further: 0% is about no effect
# LmPK inhibitor: inhibitors of Leishmania mexicana pyruvate kinase. Q27686. purified LmPK, Kinase-Glo ATP luminescence, 1 h. Potency, µM (series often up to 57.5 µM), inactives show top-dose activity change, negative = inhibition, actives largely listed as inhibitors. actives 0.37% (n = 290,000). AID 1721; further: potency means the concentration at half of the fitted maximal effect; on the % scale 0 is the no-effect control and ±100 the full control effect
# Target sequence (Q27686 whole entry, looked up): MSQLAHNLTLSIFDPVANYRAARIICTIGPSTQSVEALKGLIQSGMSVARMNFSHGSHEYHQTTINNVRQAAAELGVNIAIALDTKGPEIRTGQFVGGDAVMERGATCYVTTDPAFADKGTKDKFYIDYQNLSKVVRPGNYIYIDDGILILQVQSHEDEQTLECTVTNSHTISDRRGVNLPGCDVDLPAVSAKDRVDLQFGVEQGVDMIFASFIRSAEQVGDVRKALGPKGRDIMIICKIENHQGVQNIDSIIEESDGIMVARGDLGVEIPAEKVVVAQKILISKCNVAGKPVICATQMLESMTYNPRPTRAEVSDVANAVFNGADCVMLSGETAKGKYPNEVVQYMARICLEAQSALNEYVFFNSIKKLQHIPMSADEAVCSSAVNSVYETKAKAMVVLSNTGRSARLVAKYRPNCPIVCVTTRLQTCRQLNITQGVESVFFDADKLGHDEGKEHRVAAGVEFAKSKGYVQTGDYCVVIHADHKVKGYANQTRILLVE
#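 0.1 nM LmPK, 0.5 mM PEP, 0.1 mM ADP; 50 mM imidazole pH 7.2, 7 mM MgCl2, 50 mM KCl; 1 h RT. Kinase-Glo luminescence readout, normalized to no-enzyme (full inhibition) and uninhibited wells.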
# Pf growth 48h: P. falciparum growth inhibition at 48 hours (one generation). actives 5.9% (n = 310,000). Potency, µM (doses to about 28.7 µM), for the others: at the top dose activity change, negative = inhibition, hits mostly inhibitors. P. falciparum luciferase growth in erythrocytes, 48 h; further: potency means the concentration at half of the fitted maximal effect; on the % scale 0 is the no-effect control and ±100 the full control effect
#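 Parasite viability was followed by luminescence of a genomically integrated firefly luciferase. Cultures held 0.1% parasitemia at 2% hematocrit (final), incubated under 5% CO2 at 37 C.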
# CHX counter: affects cycloheximide protein synthesis inhibition readout, counter-screen; cell reporter, cycloheximide protein synthesis inhibition counterscreen; max response, %; actives 12% (n = 300,000); AID 2314; in the data active means max response mostly above about 13%, no sharp cut-off; inactive means mostly below about 14%; further: read at 38.3 µM for the half of the compounds with a filed dose; 0% is about no effect
# Numbers without * were called inactive; u = inconclusive; x = not tested or not shown; [ ] = dose if it differs, or a comment. Unless noted, the call rests on the fitted dose curve; in most records, active means well fitted inhibition curve with a large enough effect; inconclusive means small, poorly fitted or top-dose-only effect, or another doubt; inactive means no such curve, though single readings can be large or run the other way.
SMILES,Pf growth 96h,Shiga inhibitor,LmPK inhibitor,Pf growth 48h,CHX counter
CC(=O)c1ccc(-n2ccc(=O)cc2)cc1,3%,3,-1%,22%[0.00184 µM],-4
Cc1ccnc(NS(=O)(=O)c2ccc(NC(=O)CC(C)c3ccccc3)cc2)n1 (configuration not stated),42%,-8,9%,13%,-4
CN(C(=O)c1ccco1)c1nnc(-c2ccc(F)cc2)s1,2%,85*,8%,130%,51*
Cc1ccc(OCCCC(=O)NC2CCCCC2)cc1,u,-4,-7%,12%,6
COc1ccccc1OCc1nc2ccccc2n1C,u,134*,-6%,103%,51*
CCOC(=O)C1CCN(c2c(NCc3ccc(C(=O)Nc4ccc(C)cc4)cc3)c(=O)c2=O)CC1,4.1µM*,29,4%,4.7µM*,0
COc1cc(/C=C2\SC(=S)N(NC(=O)c3cccc(O)c3)C2=O)ccc1O,22%,24,2%,29%,5
Cc1cc(N/N=C/c2ccccc2O)c2ccccc2n1,u,45,1%,0.52µM*,26*
Cc1cc([N+](=O)[O-])ccc1NC(=O)c1cccc(NC(=O)C(C)C)c1,62%[5.75 µM],108*,-2%,15%,15*
CCN(Cc1ccccc1)C(=O)Cn1c(=O)n(CC(=O)N2CCCCC2)c(=O)c2sccc21,u,-10,-9%,-4%,1
O=C(O)c1ccc(-c2nc(-c3ccc(Cl)cc3)cs2)cc1,358%,81*,-1%,210%,32*
O=C(NC1CCCN(CCc2ccccc2)C1)C1CCCC1 (configuration not stated),u,-4,3%,-1%,-2
CCCSc1ncnc2c1oc1ccccc12,u,27,-2%,21%,25*
CCN(C(=O)CN1C(=O)c2ccc([N+](=O)[O-])cc2C1=O)C1CCS(=O)(=O)C1 (configuration not stated),3%,x,x,59%,x
CCOC(=O)c1c(NC(=O)c2ccc(N3C(=O)[C@@H]4[C@H](C3=O)[C@H]3C=C[C@@H]4C3)cc2)sc2c1CCCC2,u,-29,-5%,11%,-1
CC(NC(=S)NCCc1ccccc1)C(c1cccs1)N1CCN(C)CC1 (configuration not stated),u,-19,4%,u,-1
Cc1cc(Oc2nc3c(C)cccn3c(=O)c2/C=C(\C#N)S(=O)(=O)c2ccccc2)ccc1Cl,2.3µM*,1,2%,u,-1
CSc1oc(-c2ccccc2)nc1S(=O)(=O)c1ccc(F)cc1,x,-5,2%,-22%,-3
CCC(C(=O)N1CCN(c2ncccn2)CC1)c1ccccc1 (configuration not stated),0%,15,3%,117%,26*
CN1C(C(=O)NCc2cccc(C(F)(F)F)c2)CC2Cn3c(nc4cc(Cl)c(Cl)cc43)C21 (configuration not stated),u,-7,2%,u,2
CC(C)c1ccccc1NC(=S)N1CCN(S(=O)(=O)c2cccs2)CC1,5.2µM*,-5,5%,u,7
c1ccc(N(c2ccccc2)c2nc(N3CCCC3)nc(-n3ccnc3)n2)cc1,u,4,8%,5.9µM*,16
O=C(N/N=C/C(Br)=C/c1ccccc1)c1n[nH]c2c1CCC2,x,145*,7%,-29%,42*
O=C(NC1CCCCC1)c1cc(-c2ccccc2Cl)on1,15%,137*,-1%,87%,45*
Cc1ccc(NC(=O)COC(=O)c2ccc(CN3CCCC3=O)cc2)c(Cl)c1,-4%,x,x,-15%,x
SMILES,Pf growth 96h,Shiga inhibitor,LmPK inhibitor,Pf growth 48h,CHX counter
O=C(Nc1ccc2oc(=O)ccc2c1)c1ccco1,-3%,31*,4%,58%,22*
COc1ccc(C(=O)COC(=O)CNS(=O)(=O)c2ccc(C)cc2)cc1,-9%,-12,-1%,1%,-2
C[C@H]1[C@H](c2ccccc2)C[C@@H](C(=O)O)C1(C)C,84%,x,x,8%,x
Cc1ccccc1/C=N/Nc1nc2ccccc2c(=O)n1O,47%,75*,2%,35%,20*
Cc1cc(Cl)ccc1OCC(=O)Nc1ccccc1C(=O)N1CCOCC1,82%,-3,-8%,-4%,8
Cn1c(Cn2c(C(F)(F)F)nc3ccccc32)nc2ccccc21,-23%,-12,5%,x,-2

# Source: PubChem BioAssay (National Center for Advancing Translational Sciences (NCATS))
